Results on eight molecules are retold here after PubChem BioAssay (NCI).

Some test systems named below: K-562 leukemia; MALME-3M melanoma; MDA-MB-231 breast; RXF 393 renal; SF-268 CNS; SF-295 CNS; SF-539 CNS; UACC-257 melanoma; M14 melanoma; HCT-15 colon; HT29 colon; SNB-75 CNS; SNB-19 CNS; U251 CNS; PC-3 prostate; SK-MEL-5 melanoma; UACC-62 melanoma; LOX IMVI melanoma; SK-MEL-28 melanoma; SK-MEL-2 melanoma.
Holding throughout (assay): NCI-60 one-dose screen, 48 h (100 = growth as untreated, 0 = no growth, -100 = all killed)
Common to all, as to settings: 10 µM

Compounds without any hit were thinned out: in the full panel of roughly 83,000, 20% have a hit.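 Percent growth is the endpoint: 0 to 100 indicates growth inhibition (40 means 60% inhibition), 0 means no net growth, and negative values indicate cell death.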 Values without a mark were called inactive. The source made the active and inactive calls. Rule for the calls: active = growth percent below 10; inactive = the rest.

As to `COc1ccccc1/C=C/C(=O)c1ccccc1`, the growth in the assay with K-562 leukemia is 6.19% (active); in the assay on MALME-3M melanoma, 90.8%; in the assay on MDA-MB-231 breast it was 80.5%; in the assay with RXF 393 renal, 92%; in the assay on SF-268 CNS, 87.9%; with SF-295 CNS, 101%. The growth is 92% in the assay with SF-539 CNS; 94.3% in the assay with UACC-257 melanoma; 85.7% in the assay on M14 melanoma; 61.6% with HCT-15 colon; 54.2% in the assay with HT29 colon; 87.8% in the assay with SNB-75 CNS. The growth was 99.4% in the assay with SNB-19 CNS; 58.4% in the assay with U251 CNS; 54.5% in the assay with PC-3 prostate; 82.1% in the assay on SK-MEL-5 melanoma; 67.3% in the assay on UACC-62 melanoma; 59.8% in the assay on LOX IMVI melanoma. Besides, the values for the growth in the assay on SK-MEL-28 melanoma and with SK-MEL-2 melanoma were 97.5% and 84%, respectively.
Take `COc1ccc(-c2nsc3c2NC(=O)CC3c2ccc(F)cc2)cc1` (stereo not given): the growth in the assay with K-562 leukemia was 10.1%; in the assay with MALME-3M melanoma, 31.1%; with MDA-MB-231 breast, 68.7%; in the assay on RXF 393 renal, 62.9%; with SF-268 CNS, 63.4%; in the assay on SF-295 CNS, 37.5%. Moreover, the growth in the assay on SF-539 CNS was 43.9%; in the assay with UACC-257 melanoma, 58.3%; in the assay with M14 melanoma, 24%; in the assay with HCT-15 colon it was 24.4%; in the assay with HT29 colon, 4.71% (active); in the assay with SNB-75 CNS it was 63.5%. Besides, the growth was 72.5% in the assay with SNB-19 CNS; 33.6% in the assay on U251 CNS; 39.1% with PC-3 prostate; 20.5% in the assay with SK-MEL-5 melanoma; 51.2% in the assay on UACC-62 melanoma; 44.4% in the assay on LOX IMVI melanoma. Besides, the growth is 57.5% in the assay with SK-MEL-28 melanoma and -11.7% (active) with SK-MEL-2 melanoma.
On to `NC(=O)c1ccc(-c2cccc3c(=O)nc(N4CCOCC4)oc23)cc1`, for which the growth was 110% in the assay on K-562 leukemia; 85.4% in the assay with MALME-3M melanoma; 91.9% in the assay with MDA-MB-231 breast; 104% in the assay with RXF 393 renal; 93.8% with SF-268 CNS; 93.9% in the assay on SF-295 CNS. Also, the growth is 102% in the assay with SF-539 CNS; 104% in the assay with UACC-257 melanoma; 97.8% with M14 melanoma; 102% in the assay with HCT-15 colon; 101% in the assay with HT29 colon; 74.5% in the assay with SNB-75 CNS. The growth was 99.1% in the assay on SNB-19 CNS; 97.7% in the assay with U251 CNS; 89.9% in the assay with PC-3 prostate; 97.8% in the assay on SK-MEL-5 melanoma; 92.3% in the assay on UACC-62 melanoma; 91.1% with LOX IMVI melanoma. Also, the growth was 103% in the assay with SK-MEL-28 melanoma and 102% in the assay on SK-MEL-2 melanoma.
`COc1cc(Cl)cc(-c2nn(-c3cccc(NC(=O)Nc4cc(C(F)(F)F)cc(C(F)(F)F)c4)c3)cc2-c2ccncc2)c1`: the growth in the assay on K-562 leukemia is 6.4% (active); in the assay on MALME-3M melanoma it was -19.2% (active); in the assay on MDA-MB-231 breast, -75% (active); with RXF 393 renal, -29.3% (active); with SF-268 CNS, 14.2%; in the assay with SF-295 CNS, -43.2% (active). For the same molecule, the growth with SF-539 CNS was -17.7% (active); in the assay on UACC-257 melanoma, -25.6% (active); in the assay on M14 melanoma, 1.22% (active); with HCT-15 colon, 6.21% (active); in the assay on HT29 colon, 3.93% (active); in the assay with SNB-75 CNS it was 11.3%. The growth was 26.1% in the assay with SNB-19 CNS; -58% (active) in the assay with U251 CNS; -6.27% (active) in the assay with PC-3 prostate; -79.4% (active) in the assay on SK-MEL-5 melanoma; -21.2% (active) in the assay on UACC-62 melanoma; -24% (active) with LOX IMVI melanoma. Further, the growth in the assay with SK-MEL-28 melanoma was 6.55% (active); in the assay on SK-MEL-2 melanoma, -38.1% (active).
`N#Cc1cccc(OCc2nc(N)nc(N)c2-c2ccc(Cl)c(Cl)c2)c1`: the growth with K-562 leukemia is 14.6%; in the assay with MALME-3M melanoma, 33.6%; with MDA-MB-231 breast, 51.4%; in the assay on RXF 393 renal, 43.7%; with SF-268 CNS, 28.4%; with SF-295 CNS it was -7% (active). The growth in the assay on SF-539 CNS was 22.6%; in the assay with UACC-257 melanoma, 11.1%; with M14 melanoma, 23.2%; in the assay on HCT-15 colon, 17.7%; in the assay with HT29 colon it was 9.63% (active); in the assay on SNB-75 CNS, 51.7%. Moreover, the growth was 47.1% in the assay with SNB-19 CNS; 22% in the assay with U251 CNS; 27.5% in the assay on PC-3 prostate; 22.4% in the assay on SK-MEL-5 melanoma; 22.7% in the assay with UACC-62 melanoma; 15.5% in the assay on LOX IMVI melanoma. For the same molecule, the growth was 53.4% in the assay on SK-MEL-28 melanoma and 42.8% with SK-MEL-2 melanoma.
`CC(C)=NNc1ncnc2c1ncn2C1OC(CO)C(O)C1O` (stereo not given): the growth with K-562 leukemia was 14.8%; in the assay with MALME-3M melanoma, -15.8% (active); in the assay on MDA-MB-231 breast it was 19.3%; in the assay with RXF 393 renal, 23.1%; with SF-268 CNS, 40.9%; with SF-295 CNS, 8.82% (active). Also, the growth in the assay with SF-539 CNS is 35.3%; in the assay with UACC-257 melanoma, 73.9%; in the assay on M14 melanoma, 35.8%; in the assay on HCT-15 colon, 12.6%; in the assay with HT29 colon, 18.1%; in the assay on SNB-75 CNS, 32.1%. In addition, the growth in the assay on SNB-19 CNS is 42.5%; with U251 CNS, 29.1%; in the assay on PC-3 prostate, 17.7%; with SK-MEL-5 melanoma, 20.5%; with UACC-62 melanoma it was 34.7%; with LOX IMVI melanoma, 7.06% (active). For the same molecule, the growth was 54.7% in the assay on SK-MEL-28 melanoma and 41.4% in the assay with SK-MEL-2 melanoma.
Take `Nc1c(C(=O)Nc2cccc(Br)c2)sc2nc3c(cc12)C(O)CCC3` (stereo not given): the growth in the assay with K-562 leukemia was 7.52% (active); in the assay with MALME-3M melanoma, 64.3%; in the assay on MDA-MB-231 breast, 44.2%; in the assay with RXF 393 renal it was -22% (active); in the assay with SF-268 CNS, 46.2%; with SF-295 CNS it was 33.9%. For the same molecule, the growth in the assay with SF-539 CNS is -21.2% (active); in the assay on UACC-257 melanoma, 64.7%; in the assay on M14 melanoma, 12.8%; in the assay with HCT-15 colon it was 23.5%; with HT29 colon, 5.13% (active); in the assay with SNB-75 CNS it was 31.2%. For the same molecule, the growth with SNB-19 CNS was 62.2%; in the assay with U251 CNS it was 19.3%; with PC-3 prostate, 23%; in the assay on SK-MEL-5 melanoma it was 31.6%; in the assay with UACC-62 melanoma it was 48.9%; in the assay with LOX IMVI melanoma, 46.2%. In addition, the growth was 63.2% in the assay with SK-MEL-28 melanoma and 58.7% in the assay on SK-MEL-2 melanoma.
With `CCN1CCN(c2nc3ccccc3c3c(=O)c4ccccc4sc23)CC1`, the growth with K-562 leukemia is 12.8%; in the assay with MALME-3M melanoma, 52.5%; with MDA-MB-231 breast, -2.38% (active); in the assay with RXF 393 renal, 29.8%; in the assay with SF-268 CNS, 45.6%; in the assay with SF-295 CNS it was 24.6%. Moreover, the growth was 48% in the assay on SF-539 CNS; 73.9% with UACC-257 melanoma; -18.5% (active) in the assay with M14 melanoma; 31.8% with HCT-15 colon; 9.96% (active) in the assay with HT29 colon; 44.5% in the assay on SNB-75 CNS. Besides, the growth in the assay on SNB-19 CNS is 67.2%; in the assay with U251 CNS, 27.9%; in the assay with PC-3 prostate, 43.7%; in the assay with SK-MEL-5 melanoma it was 7.43% (active); in the assay on UACC-62 melanoma it was 7.97% (active); in the assay on LOX IMVI melanoma, 23.5%. In addition, the growth in the assay with SK-MEL-28 melanoma was 31.1%; with SK-MEL-2 melanoma it was 98.5%.
